Source: PubChem BioAssay
Hits are enriched below; roughly 3.6% of the tested compounds scored in any of these assays.
KKLEB cytotox = reduces viability of KKLEB cystic fibrosis airway cells; KKLEB CF airway cells viability, ATPlite luminescence, overnight; active compounds read low; cells stimulated with P. aeruginosa culture filtrate; activity change (cytotoxicity), % at 5 µM; 0.36% of 360,000 active; AID 602141;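 active means corrected activity change at or below -50% at 5 µM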
Peg3 prom inh = reduces Peg3 promoter-driven luciferase expression in HeLa; HeLa PEG-Prom luciferase reporter, luminescence, overnight; inhibition, % at 20 µM; 1.7% of 360,000 active; AID 588405;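 active means inhibition of at least 50% at 20 µM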
LGR2 antag = inhibitors of bursicon-induced Drosophila LGR2 receptor cAMP signaling. HEK293 LGR2, CRE-luciferase, bursicon-stimulated, 4 h. inhibition, % at 9.99 µM. 0.35% of 380,000 active. AID 720647;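 active means drop in luminescence signal, shown as inhibition above about 50% in the replicate tests, limit read from the data, passing the limit was not always enough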;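 further: agonist challenge used bursicon conditioned medium at about half maximal strength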
HSP90 refold inh = inhibitors of HSP90 luciferase refolding in rabbit reticulocyte lysate. luciferase refolding luminescence, 3 h. 0.91% of 290,000 active. inhibition, % at 5.6 µM;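 active means inhibition above the screen-wide mean plus 3 SD, computed separately per campaign, cut at about 16% in these data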;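 further: 0% = DMSO wells and 100% = 60 µM geldanamycin wells; inhibitors lower the luminescence because luciferase stays unfolded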
CF NFkB inh = cystic fibrosis NF-kB activation inhibition | KKLEB NF-kB-GFP reporter, PAF-induced, GFP fluorescence overnight | inhibition, % at 5 µM | 0.86% of 360,000 active;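 active means at least 50% inhibition at 5 µM, scaled per plate between neutral and stimulator controls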;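 further: PAF is a Pseudomonas aeruginosa culture filtrate used as stimulus; plate controls were PAF-stimulated DMSO wells for no effect and unstimulated DMSO wells for full effect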
Mdm2 MdmX PPI = inhibitors of human Mdm2/MdmX interaction; O15151+Q00987; SaOS-2 split-luciferase Mdm2/MdmX complementation, luminescence; inhibition, % at 8 µM; 3% of 330,000 active; AID 485346;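 active means inhibition of at least 50% at 8 µM in the primary screen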
Target sequence (O15151 whole entry, looked up): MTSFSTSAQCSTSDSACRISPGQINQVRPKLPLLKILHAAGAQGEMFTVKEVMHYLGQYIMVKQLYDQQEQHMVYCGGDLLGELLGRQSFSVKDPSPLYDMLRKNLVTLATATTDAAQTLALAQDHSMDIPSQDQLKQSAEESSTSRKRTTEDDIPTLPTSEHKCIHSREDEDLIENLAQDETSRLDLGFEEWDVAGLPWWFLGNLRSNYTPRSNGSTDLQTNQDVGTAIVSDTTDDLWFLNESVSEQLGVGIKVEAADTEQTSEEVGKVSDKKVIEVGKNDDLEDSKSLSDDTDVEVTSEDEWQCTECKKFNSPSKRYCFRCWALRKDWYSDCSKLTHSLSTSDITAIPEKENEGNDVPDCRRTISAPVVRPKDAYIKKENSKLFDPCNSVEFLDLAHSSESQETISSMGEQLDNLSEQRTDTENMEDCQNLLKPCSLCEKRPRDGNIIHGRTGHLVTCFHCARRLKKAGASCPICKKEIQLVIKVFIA
Target sequence (Q00987 whole entry, looked up): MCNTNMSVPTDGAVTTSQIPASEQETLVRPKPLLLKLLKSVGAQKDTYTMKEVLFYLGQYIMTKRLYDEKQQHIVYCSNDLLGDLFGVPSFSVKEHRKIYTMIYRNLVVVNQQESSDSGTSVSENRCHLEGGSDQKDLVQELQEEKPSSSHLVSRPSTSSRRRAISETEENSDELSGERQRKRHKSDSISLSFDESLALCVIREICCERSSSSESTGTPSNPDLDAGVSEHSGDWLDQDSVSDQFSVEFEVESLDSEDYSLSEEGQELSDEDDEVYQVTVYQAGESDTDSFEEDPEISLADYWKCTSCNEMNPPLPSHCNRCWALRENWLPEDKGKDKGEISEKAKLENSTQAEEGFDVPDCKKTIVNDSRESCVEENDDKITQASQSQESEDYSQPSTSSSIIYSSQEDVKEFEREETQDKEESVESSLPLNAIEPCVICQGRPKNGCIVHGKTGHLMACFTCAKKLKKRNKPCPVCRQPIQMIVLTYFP
HSP90 inh confirm = HSP90 inhibition, confirmation assay. rabbit reticulocyte lysate, luciferase refolding luminescence, 3 h. inhibition, % at 5.9 µM. shares compounds with HSP90 refold inh. 64% of 2,300 active; in the data active means inhibition above about 18%;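 further: 0% = vehicle wells and 100% = reference inhibitor wells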
FLuc counter = firefly luciferase inhibition, HSP90 counter-screen; shares compounds with HSP90 refold inh; purified native firefly luciferase, luminescence; inhibition, % at 5.9 µM; 48% of 2,300 active; AID 1847;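 active means inhibition above the mean inhibition of all tested sample wells plus 3 SD, cut at about 10% in these data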;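 further: 0% = DMSO with luciferase and 100% = wells lacking luciferase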
An asterisk follows results filed as active; ? = inconclusive; . = no result given.

SMILES	KKLEB cytotox	Peg3 prom inh	LGR2 antag	HSP90 refold inh	CF NFkB inh	Mdm2 MdmX PPI	HSP90 inh confirm	FLuc counter
CCOc1ccccc1Nc1nc(-c2sc(NC(=O)c3ccc([N+](=O)[O-])cc3)nc2C)cs1	.	.	.	78.5*	.	9.0	19.9*	-4.4
COc1cc(NC(=O)c2ccnc(N)c2)cc(C(=O)Nc2cccc(C(F)(F)F)c2)c1	9.6	-50.9	-16.7	.	-2.2	23.8	.	.
CC(C)(C)N=C1NN=C(c2ccc(Cl)cc2)CS1	0.1	-263.2	-30.5	20.2*	4.8	-29.7	22.5*	21.9*
CN(C)C(=O)C[C@H]1C=C[C@H](NC(=O)C2CCOCC2)[C@H](CO)O1	.	.	2.7	.	.	.	.	.
Oc1ccccc1-c1cc(-c2ccc3c(c2)OCCO3)n[nH]1	6.3	-143.0	.	21.3*	2.7	-127.1	38.1*	34.6*
CN1CCN(C(=O)C2=C[C@@H](c3ccc(Br)cc3)C[C@@H](OCc3ccc(CO)cc3)O2)CC1	10.1	-7.3	-20.0	25.3*	8.5	12.9	-2.6	-4.0
CC(C)c1ccc(/C=C2\SC(N3CCCC3)=NC2=O)cc1	2.2	-53.9	-8.7	19.3*	0.5	36.7	3.9	3.2
Cn1c(=N)c(S(=O)(=O)c2ccccc2)cc2c(=O)n3ccccc3nc21	-3.5	10.8	.	-1.9	1.0	21.8	.	.
NC1=NS(=O)(=O)NC1c1cccc(F)c1 (configuration not stated)	1.0	8.3	.	-2.2	-5.8	4.3	.	.
O=C(Cc1ccc(Cl)cc1)N/N=C/c1ccc(O)c(O)c1	-1.0	2.8	8.9	.	-32.6	.	.	.
O=C(Nc1ccc(F)cc1)N[C@H]1CC[C@@H](CCNC(=O)c2ccccc2F)O[C@H]1CO	.	.	3.2	.	.	.	.	.
NNC(=O)c1csc(CS(=O)(=O)c2ccc(Cl)cc2)n1	16.1	8.2	-2.9	2.9	-23.3	-19.0	.	.
COCCn1c(-c2ccc(Br)cc2)csc1=Nc1cccnc1	-28.1	4.3	1.6	4.1	-8.1	31.9	.	.
COc1cc2cc(CN(C(=O)NC3CCCCC3)C3CCCC3)c(=O)[nH]c2cc1OC	1.6	-3.3	.	22.1*	-6.5	5.2	-4.3	-7.5
COCCNC(=O)C(=O)NCCN1CCNCC1	21.1	4.9	23.5	34.1*	8.9	7.8	-1.7	-7.7
COc1ccc(OC(=O)Nc2ccc([N+](=O)[O-])cc2OC)cc1	-2.4	15.4	4.6	20.0*	9.3	10.3	0.1	-13.3
Clc1ccc(-n2ncc3c(NCCN4CCOCC4)ncnc32)cc1	-2.4	-63.6	.	44.2*	1.3	21.4	50.1*	41.8*
CN(C)c1cccc(C(=O)Nc2nc3ccccc3[nH]2)c1	-20.7	-55.2	?	25.5*	-13.5	-74.1	56.2*	39.4*
C[C@H]1CN([C@@H](C)CO)C(=O)c2cccc(N(C)C)c2O[C@H]1CN(C)Cc1ccc(C(=O)Nc2ccccc2N)cc1	.	.	18.2	.	.	.	.	.
Cc1occc1C(=O)N/N=C/c1ccc(N(C)C)cc1	-16.4	-86.6	17.3	19.5*	-3.5	-79.9	59.7*	49.8*
CN(C)C(=O)C[C@@H]1CC[C@@H]2[C@@H](COc3ccc(NS(=O)(=O)c4cccc(F)c4)cc3C(=O)N2C)O1	.	.	4.4	.	.	.	.	.
CCN(CC)c1ccc(C(=O)NNC(=O)CCNC(=O)c2ccccc2)cc1	10.2	-58.1	-15.2	.	1.8	-37.9	.	.
CCCNC1=C(N(C(C)=O)c2cccc(F)c2)C(=O)c2ccccc2C1=O	-55.6*	84.7*	12.0	82.0*	81.3*	.	-4.9	-11.2
c1ccc2c(c1)CC1(CCCC1)n1nnnc1-2	12.3	27.1	.	18.3*	-6.3	-0.3	-0.2	-4.4
O=C(C[C@H]1C[C@H]2c3cc(NC(=O)c4cccnc4)ccc3O[C@H]2[C@H](CO)O1)NCCN1CCCCC1	.	.	-0.9	.	.	.	.	.
SMILES	KKLEB cytotox	Peg3 prom inh	LGR2 antag	HSP90 refold inh	CF NFkB inh	Mdm2 MdmX PPI	HSP90 inh confirm	FLuc counter
O=C(Nc1ccccc1F)c1coc(=O)c(Br)c1	9.2	-10.4	-55.1	5.2	-6.0	-12.8	.	.
Cc1noc(C)c1NC(=O)N[C@H]1CC[C@H](CC(=O)NCc2ccc(Cl)c(Cl)c2)O[C@@H]1CO	.	.	-18.7	.	.	.	.	.
CCCNC(=O)N[C@@H]1C=C[C@H](CC(=O)N2CCN(C)CC2)O[C@@H]1CO	.	.	-13.7	.	.	.	.	.
COc1ccc(-c2cc3c(=O)n(CC(=O)NCCCN4CCN(Cc5ccccc5)CC4)ncn3n2)cc1	-41.2	-75.2	13.9	25.6*	2.9	-22.3	51.0*	34.7*
CC(C)CCn1c(-c2nonc2N)nc2ccccc21	-8.7	16.8	18.7	3.5	40.9	47.2	.	.
C[C@@H]1CCCCO[C@H](CN(C)CC2CCCCC2)[C@@H](C)CN([C@@H](C)CO)C(=O)c2cc(NS(=O)(=O)c3cccs3)ccc2O1	.	.	6.9	.	.	.	.	.
COc1ccc(-c2nn(-c3ccccc3)cc2/C=N/NC(=S)NC(C)C)cc1OC	0.5	46.1	15.4	-4.9	-11.4	31.9	.	.
C=CCN(CC=C)C(=S)Nc1ccc2nsnc2c1	-3.9	-124.7	-66.3	31.2*	3.4	11.0	-0.8	-13.5
Cc1cc(=O)oc2cc(OCC(=O)Nc3nnc(C(C)C)s3)ccc12	-0.9	9.2	.	-10.1	13.7	-6.1	.	.
O=[N+]([O-])c1ccc(/C=C/c2ccc3ccccc3n2)cc1	-27.6	-42.5	54.4*	20.7*	-51.9	-101.5	66.5*	53.9*
COc1cccc(/C=N/NC(=S)Nc2cccc(C(=O)O)c2)c1O	-16.6	-12.8	65.9*	25.3*	0.8	12.7	50.3*	27.2*
O=C(O)c1cc(N/N=C/c2ccc(N3CCOCC3)s2)ccc1Cl	5.5	-101.3	-2.2	2.2	-1.1	-8.5	.	.
C/C=C/c1cnc2c(c1)C(=O)N([C@@H](C)CO)C[C@@H](C)[C@H](CN(C)Cc1cccc(C(=O)O)c1)O2	.	.	-7.6	.	.	.	.	.
N=c1nc2n(cc1F)C1OC(CO)C(O)C1O2 (configuration not stated)	7.4	14.9	-10.3	.	1.0	.	.	.
O=C(Nc1ccc(Cl)cc1)Nc1ccccc1C(=O)O	-10.3	-62.2	?	26.6*	2.1	-151.4	45.5*	43.0*
N#CC1=C(N)Oc2n[nH]c(-c3cccs3)c2C1c1cccs1 (configuration not stated)	-3.7	13.9	.	33.9*	-28.8	33.8	-8.7	-8.2
CC(=O)NC1=NN(c2ccccc2)C(=O)C1	-14.3	2.0	.	18.2*	8.8	31.6	-7.0	-10.9
COc1ccc(/C=N/Nc2nc3ccccc3s2)cc1O	-22.6	-67.2	85.9*	21.5*	-17.7	.	55.4*	49.0*
Nc1ccc2nn(-c3ccccc3)nc2c1	12.0	-222.8	-58.9	-2.2	-14.9	3.1	.	.
